# This is a sample that favours compounds with a hit; in the whole collection about 9.2% have one here.
# Rab9 promoter act – qHTS Assay for Rab9 Promoter Activators; Huh7 Rab9 promoter-luciferase reporter, luminescence, 24 h; AID 485297, 2010; 320,000 tested, 2.8% active; Potency, µM (titrated, usually from 9.22 µM), most hits filed as activators; note: nearly all actives have a fitted effect of over 60% in size
#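 Steps: seed 1500 Huh7 Rab9-luc cells per well, rest 2 h at 37 °C; add compound in DMSO; incubate 24 h; add luciferase reagent, 10 min ambient; read luminescence.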
# NPC1 prom act – qHTS Assay for NPC1 Promoter Activators. Huh7 NPC1 promoter luciferase reporter, 24 h. Potency, µM (titrated, usually from 9.22 µM), usual class: activators. 320,000 tested, 2.4% active. AID 485313, 2010; note: nearly all actives have a fitted effect of over 60% in size
#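 Cells: Huh7 expressing luciferase under the NPC1 promoter, 1500/well. Seeded 2 h, compound added, incubated 24 h at 37 °C. Luciferase reagent, 10 min ambient, then luminescence.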
# FLuc counter – qHTS profiling assay for firefly luciferase inhibitor/activator using purifed enzyme and Km concentrations of substrates (counterscreen for miR-21 project); Luciferin 4-monooxygenase (Photinus pyralis), P08659; purified FLuc, Km substrates, luminescence inhibition; Potency, µM (doses to about 57.5 µM), most hits filed as inhibitors; 360,000 tested, 6.9% active; AID 588342, 2011; note: nearly all actives have a fitted effect of over 55% in size
# Target sequence (P08659 whole entry, looked up): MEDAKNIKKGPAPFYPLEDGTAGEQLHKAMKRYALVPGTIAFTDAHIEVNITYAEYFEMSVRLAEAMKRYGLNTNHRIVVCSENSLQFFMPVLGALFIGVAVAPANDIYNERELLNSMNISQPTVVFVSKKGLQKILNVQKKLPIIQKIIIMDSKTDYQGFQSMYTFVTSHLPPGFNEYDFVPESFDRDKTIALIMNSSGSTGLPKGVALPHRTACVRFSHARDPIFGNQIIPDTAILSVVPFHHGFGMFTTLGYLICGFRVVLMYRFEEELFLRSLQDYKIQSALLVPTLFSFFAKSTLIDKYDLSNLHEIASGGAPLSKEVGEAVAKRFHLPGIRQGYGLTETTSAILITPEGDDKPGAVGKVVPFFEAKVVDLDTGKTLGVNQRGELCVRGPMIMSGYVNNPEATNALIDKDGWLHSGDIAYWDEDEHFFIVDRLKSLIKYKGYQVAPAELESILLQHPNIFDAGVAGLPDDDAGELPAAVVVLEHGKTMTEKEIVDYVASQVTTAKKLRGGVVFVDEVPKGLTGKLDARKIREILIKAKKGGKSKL
#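 Purified P. pyralis luciferase (10nM final) with 10uM D-luciferin and 10uM ATP (Km levels) in 50mM Tris acetate pH 7.5, 10mM Mg acetate, 0.01% Tween-20, 0.05% BSA; qHTS 6-point titration, ~60 µM downward; luminescence read.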
# ELG1 genotox – qHTS screen for small molecules that induce genotoxicity in human embryonic kidney (HEK293T) cells expressing luciferase-tagged ELG1; AID 504466, 2011; 330,000 tested, 1.3% active; Potency, µM (series often up to 46 µM), hits mostly activators; HEK293T ELG1-luciferase reporter, luminescence, 16 h; note: nearly all actives have a fitted effect of over 60% in size
#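 Step 1: seed 2,000 HEK293T ELG1-luciferase cells per well. Step 2: add compound or DMSO, incubate 16 hr at 37 °C. Step 3: ONE-Glo, 30 min at room temperature, read luminescence.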
# SMN2 splice enh – qHTS Assay for Enhancers of SMN2 Splice Variant Expression; Potency, µM (doses to about 46.1 µM), most hits filed as activators; AID 1458, 2008; HEK293 SMN2-luciferase splicing reporter, luminescence, 30-36 h; 210,000 tested, 2.8% active; note: nearly all actives have a fitted effect of over 55% in size
#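 HEK293 cells carry an SMN2 minigene-luciferase reporter in which exon 7 inclusion puts luciferase in frame. Cells were seeded at 2000 cells/well, attached for 10-12 hours, then exposed to compounds for 30-36 hours at 37C before ONE-Glo luminescence.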
# ELG1 repair inh – qHTS screen for small molecules that inhibit ELG1-dependent DNA repair in human embryonic kidney (HEK293T) cells expressing luciferase-tagged ELG1; Potency, µM (highest dose often 46.1 µM), actives largely listed as inhibitors; HEK293T ELG1-luciferase reporter, luminescence, 16 h; DNA damage induced by 5-fluorouridine; 330,000 tested, 2.3% active; AID 504467, 2011; note: nearly all actives have a fitted effect of over 55% in size
#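 Reporter activity after DNA damage by 5-fluorouridine is monitored. Compound-treated cells incubate 16 hr at 37 °C, then ONE-Glo is added for 30 min before luminescence reading.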
# Numbers stand for hits; i = inactive; ? = inconclusive; nt = not tested or not shown; [ ] = another dose, or the depositor's remark. Calls come from the whole dose curve; as a rule, active = well fitted curve in the direction sought with a large enough effect; inconclusive = small, poorly fitted or top-dose-only effect, or another doubt; inactive = no such curve, though single readings can be large; an effect the other way counts as inactive or inconclusive.
SMILES,Rab9 promoter act,NPC1 prom act,FLuc counter,ELG1 genotox,SMN2 splice enh,ELG1 repair inh
O=C(NC1CC(=O)N(c2ccccc2)C1)C(c1ccccc1)c1ccccc1 (stereo unspecified),nt,nt,i,nt,nt,nt
O=C(Nc1ccc(Br)cc1F)c1cc(S(=O)(=O)NCc2ccc(F)cc2)ccc1F,nt,nt,i,nt,nt,nt
Cc1ccccc1-n1sc2cc(F)ccc2c1=O,i,i,11µM,i,i,?
O=C(NC1=NCCS1)c1cc(Cl)ccc1Cl,i,i,i,i,nt,i
CC(=O)c1sc(NC(=O)c2cccs2)nc1C,?,i,9.53µM,i,nt,?
Cn1c(=O)n(C)c2cc(N3CCOCC3)c(NS(=O)(=O)c3ccc(C(C)(C)C)cc3)cc21,nt,nt,i,nt,i,nt
O=C(NCc1cccc(Cl)c1)C1CCCN(c2nn3cc(-c4ccc(F)cc4)nc3s2)C1 (stereo unspecified),nt,nt,9.53µM,nt,nt,nt
COc1ccc(OCC(=O)c2c(O)c3ccccc3oc2=O)cc1,i,i,17µM,i,nt,i
Cc1ccc(NC(=O)c2ccc([N+](=O)[O-])cc2Cl)nc1,2.82µM,2.51µM,12µM,?,5.01µM,?
Cc1sc2ncn3cnnc3c2c1C,i,i,i,i,i,?
O=C1SC(c2ccccc2)=C/C1=C\N1CCCCC1,i,i,19µM,i,i,?
O=C(O)c1ccc(N/N=C/c2ccc3c(c2)OCO3)cc1,i,i,0.0953µM,?,nt,?
CN(C)/C=C/C(=O)c1ccc(-n2cccc2)cc1,2.8µM,3.5µM,11µM,?,13µM,?
O=C1c2cccc(OCC(=O)N3CCCc4ccccc43)c2CCN1Cc1ccc(F)cc1,i,i,i,i,i,23µM
O=C(N/C(=C\c1cccc([N+](=O)[O-])c1)C(=O)N1CCOCC1)c1ccco1,i,i,i,i,nt,i
CC(=O)Oc1ccc(C(=O)Nc2ccccc2C(=O)Nc2cccc(C(=O)O)c2)cc1,i,i,4.3µM,i,nt,?
c1ccc(-c2nc(C3CCCCC3)no2)cc1,i,i,16.9µM,20.6µM,i,?
S=C(Nc1ccccc1)Nc1nccs1,?,2.5µM,15µM,i,?,?
Cc1cccc(NC(=S)N(CCN(C)C)Cc2cc3cccc(C)c3[nH]c2=O)c1,i,i,i,i,i,13µM
O=C(CSc1nc2ccccc2c(=O)n1-c1ccc(F)cc1)NC1CCS(=O)(=O)C1 (stereo unspecified),i,i,i,i,nt,i
O=C(Nc1cccc(-c2nn[nH]n2)c1)c1ccc(Br)s1,i,i,12µM,i,nt,?
C[C@@H]1CCCCCCCCC(=O)OCCN(C(=O)OC(C)(C)C)[C@H](C)CCCCCCCCC(=O)OCCN(C(=O)OC(C)(C)C)[C@H](C)CCCCCCCCC(=O)OCCN1C(=O)OC(C)(C)C,nt,nt,nt,i,nt,i
Cn1c(=O)c2[nH]c([C@@H]3CC(=O)C[C@H](c4nc5c([nH]4)c(=O)n(C)c(=O)n5C)N3)nc2n(C)c1=O,nt,nt,nt,nt,i[9.22 µM],nt
NC(=O)C1CC(=O)N(c2ccc(OCc3ccc(F)cc3)cc2)C1 (stereo unspecified),?,2.5µM,?,18µM,nt,?
COc1cccc(NC(=O)Nc2ccncc2)c1,i,i,?,i,nt,i
SMILES,Rab9 promoter act,NPC1 prom act,FLuc counter,ELG1 genotox,SMN2 splice enh,ELG1 repair inh
COc1ccc([C@H]2CC(=O)C=C(c3ccc(CNC(=O)OC(C)(C)C)cc3)C2)cc1,i,i,i,i,nt,?
COc1ccc(N2CCN(CCCNC(=O)C(=O)c3c(C)[nH]c4ccccc34)CC2)cc1,i,i,i,i,nt,i
O=C(Cc1ccc(F)cc1)Nc1nccs1,i,i,i,i,nt,i
CCOC(=O)N1CCN(CC(=O)Nc2ccc([N+](=O)[O-])cc2C(=O)Nc2ccccc2F)CC1,i,i,i,i,i,7.3µM
O=Cc1ccc(OCC(=O)Nc2ccccc2-c2ccccc2)cc1,i,i,i,i,nt,i
CCOC(=O)C1CCCN(C(=O)c2ccc(Cl)c(S(=O)(=O)N3CCCCCC3)c2)C1 (stereo unspecified),i,i,i,i,nt,10µM
CC1Cc2ccccc2N1C(=O)Cn1nnc(-c2ccccc2NC(=O)C2CCC2)n1 (stereo unspecified),i,i,i,i,i,23µM
CCCOc1ccc(-c2cn3ccccc3n2)cc1[N+](=O)[O-],2.24µM,3.16µM,1.69µM,?,1.58µM,?
CC1=C(C(=O)Nc2cccnc2)C(c2ccc(F)cc2)n2nc(SCc3ccccc3)nc2N1 (stereo unspecified),nt,nt,i,nt,i,nt
CC(C)CN(c1ccccc1)S(=O)(=O)c1nnc(NC(=O)C(C)C)s1,i,i,i,i,nt,i
Cc1cccc(-n2ncc3c(NCc4cccnc4)ncnc32)c1,2.5µM,4µM,8.5µM,?,nt,?
COc1cc(OC)c(C(=O)O/N=C(\N)c2ccccc2)cc1OC,i[1.84 µM],i,i,i,nt,i
CCN1CCN(c2ncc3c(n2)CCN(CC(C)C)C3)CC1,nt,nt,i,nt,nt,nt
O=C(/C=C/c1ccc(NC(=O)c2ccccc2-c2ccccc2C(=O)O)cc1)c1ccccc1,i,i,19µM,i,nt,i
Cc1ccc(-c2c[n+](Cc3cccc(Cl)c3)c3n2CCC3)cc1,i,i,i,i,nt,10µM
COc1ccc(CCC(=O)NC2CC(=O)N(c3ccc(F)cc3)C2)cc1 (stereo unspecified),nt,nt,i,nt,nt,nt
CCN1CCN(C(=O)C2(NC(=O)Nc3ccccc3Cl)CCCCC2)CC1,i,i,i,i,i,i
Cc1csc(NC(=O)c2ccc(Cl)cc2[N+](=O)[O-])n1,4.5µM,?,27µM,?,11µM,?
Cc1cc(C(=O)Nc2cc(C(C)(C)C)on2)c(C)o1,2.8µM,?,9.5µM,?,nt,?
COc1ccc(-c2nc3nc(C)c(Cc4ccccc4)c(=O)n3[nH]2)cc1,i,i,9.5µM,?,?,?
CCN1CCN(c2nnc(-c3ccccc3)c3ccccc23)CC1,i,i,i,i,nt,i
Cc1ccc(NC(=S)NNC(C)(C)C)cc1,i,i,?,i,nt,i
N#CC1CC(c2ccccc2)Nc2cc(Cl)ccc2N1 (stereo unspecified),i,i,11µM,i,nt,?
O=C(Cn1cnc2ccccc2c1=O)Nc1ccccc1N1CCOCC1,i,i,i,i,i,?
CCC(C(=O)Nc1ccc2c(c1)OCCO2)n1nnc2ccccc2c1=O (stereo unspecified),?,3.2µM,13µM,?,nt,?
CCCS(=O)(=O)Nc1cccc(-c2cn3ccc(C)cc3n2)c1,nt,nt,12µM,nt,12.6µM,nt
Cc1ccc(-n2cc(CNCCN3CCOC3=O)c(-c3cccc(C)c3)n2)cc1,i,i,i,i,nt,i
C/C(NC(=O)c1cccs1)=C1\C(=O)C[C@@H]2[C@H]1C2(C)C,?,?,15µM,?,nt,?
NC(N)=Nc1nc(C2COc3ccccc3O2)cs1 (stereo unspecified),1.3µM,1.6µM,3.4µM,?,4.5µM,?
Cc1cc(C(=O)N/N=C/c2ccc(OCc3ccccc3)cc2)c(C)o1,i,i,?,i,i,i

# Source: PubChem
